Values joined by “and” are separate entries in the source; they are usually repeats but may differ in a detail not shown here. Identical values can stand only once. Inconclusive results are not listed. Where a call stands in place of a potency, no number is given. Active and inactive are the calls of the source. Calls follow the shape of the dose curve; as a rule, active = well fitted cell-killing curve with a large enough effect in the repeat runs (not every such curve was filed as active); inconclusive = weak or mixed curves, or effect the other way; inactive = no such curve, though single readings can be large or run the other way.
Test: qHTS assay to identify small molecule antagonists of the farnesoid-X-receptor (FXR) signaling pathway - cell viability counter screen (AID 743221); also: nearly all actives have a fitted effect of over 50% in size
Conditions: FXR-bla HEK293T viability, CellTiter-Glo luminescence, 16 h; series mostly up to 62.6 µM
Source text: National Center for Advancing Translational Sciences [NCATS]
NIH Chemical Genomics Center [NCGC]
U.S. Environmental Protection Agency [EPA]
National Institutes of Environmental Health Sciences [NIEHS]
National Toxicology Program [NTP]
U.S. Food and Drug Administration [FDA]
The farnesoid-X-receptor (FXR), a nuclear hormone receptor, is highly expressed in liver, intestine, kidney and adrenal cortex. Natural ligands of FXR are the bile acids (Cholic acid, Chenodeoxy cholic acid etc). FXR is an important regulator of diverse metabolic pathways, including the bile acid homeostasis, lipid and glucose metabolisms. FXR regulates the expression of target genes by binding either as a monomer or as a heterodimer with the retinoid X receptor (RXR). Numerous studies have reported that FXR exerts protective function during cholestasis, diabetes, liver regeneration, and cancer. To identify compounds that inhibit FXR signaling, GeneBLAzer FXR-UAS-bla HEK 293T cell line (Invitrogen, Carlsbad, CA) containing a beta-lactamase reporter gene under the control of a UAS response element was used to screen the Tox21 10K compound library. The cytotoxicity of the Tox21 compound library against the FXR-bla cell line was tested in parallel by measuring the cell viability using CellTiter-Glo assay in the same wells.
Tox21 Assay Protocol Summary:
FXR-bla cells were dispensed at 5000 cells/5uL/well in 1536-well black wall/clear bottom plates using a Multidrop Combi (Thermo Fisher Scientific, Waltham, MA) dispenser. After the assay plates were incubated at 37 C and 5% CO2 for 5 h, 23 nL of compounds dissolved in DMSO, positive controls or DMSO only was transferred to the assay plate by a Pintool station (Kalypsys, San Diego, CA), followed by addition of 1 uL Chenodeoxycholic acid (50 uM, final concentration in the wells). The assay plates were incubated at 37C for 16 h. After 1 uL of LiveBLAzerTM B/G FRET substrate was added using a Bioraptr Flying Reagent Dispenser (FRD) workstation (Beckman Coulter, Indianapolis, IN), the plates were incubated at room temperature for 2 h, and fluorescence intensity was measured by an Envision plate reader (PerkinElmer, Shelton, CT). For cell viability readout that measures cytotoxicity, 4uL/well of CellTiter-Glo reagent was added into the assay plates using a Bioraptr FRD. After 30 min incubation at room temperature, the luminescence intensity in the plates was measured using a ViewLux plate reader (PerkinElmer).
In the case of `CN=C=O`, the Potency was “inactive”.
For `Clc1ccc(C(Cl)(Cl)Cl)cc1Cl`, the Potency was “inactive”.
For `COC(=O)C(C)N(C(=O)c1ccco1)c1c(C)cccc1C` (stereo not given), the Potency was “inactive”.
With `O.O.O.O.O.O.O.O=S(=O)([O-])[O-].[Co+2]` the Potency was “inactive”.
For `CC(=O)[O][Sn]([c]1ccccc1)([c]1ccccc1)[c]1ccccc1`, the Potency was 0.138 µM (active).
For `CSC(=O)c1c(C(F)F)nc(C(F)(F)F)c(C(=O)SC)c1CC(C)C`, the Potency was “inactive”.
In the case of `OCC(Br)CBr` (stereo not given), the Potency was “inactive”.
With `[Cl][Hg][c]1ccccc1` the Potency was 1.38 µM (active).
For `Nc1ccccc1-c1ccccc1`, the Potency was “inactive”.
In the case of `CNN`, the Potency was “inactive”.
With `CN1CCc2cc3c(cc2C1O)OCO3` (stereo not given) the Potency was “inactive”.
In the case of `O=[N+]([O-])c1ccccc1-c1ccccc1`, the Potency was “inactive”.
For `Nc1c(Cl)c(Cl)c(Cl)c(Cl)c1Cl`, the Potency was “inactive”.
For `c1ccc(N=NNc2ccccc2)cc1`, the Potency was “inactive”.
With `O.O.O.O=C([O-])[C@H]([O-])[C@@H]([O-])C(=O)[O-].O=C([O-])[C@H]([O-])[C@@H]([O-])C(=O)[O-].[K+].[K+].[Sb+3].[Sb+3]` the Potency was “inactive”.
With `CC(C)C(Nc1ccc(C(F)(F)F)cc1Cl)C(=O)OC(C#N)c1cccc(Oc2ccccc2)c1` (stereo not given) the Potency was “inactive”.
With `CC1(C)[C@H](/C=C2\CCSC2=O)[C@@H]1C(=O)OCc1coc(Cc2ccccc2)c1` the Potency was “inactive”.
With `COc1ccc2c3c1O[C@H]1[C@H](O)CC[C@H]4[C@@H](C2)N(C)CC[C@@]341` the Potency was “inactive”.
With `CNC(=O)CSP(=O)(OC)OC` the Potency was “inactive”.
With `CCC1COC(Cn2cncn2)(c2ccc(Cl)cc2Cl)O1` (stereo not given) the Potency was “inactive”.
With `N#CC(C#N)=NNc1cccc(Cl)c1` the Potency was 6.92 µM (active).
With `Cc1ccn2nc(S(=O)(=O)Nc3c(F)cccc3F)nc2n1` the Potency was “inactive”.
With `NC(=O)C(Cl)Cl` the Potency was “inactive”.
For `CN(C)C(=S)SSC(=S)N(C)C`, the Potency was 121 nM (active) and 43.6 nM (active) and 237 nM (active).
In the case of `CCCC[N+]1(C)CCCC1` (tested in a mixture with another compound), the Potency was “inactive”.
For `CCC[CH2][Sn]([CH2]CCC)([CH2]CCC)[O][Sn]([CH2]CCC)([CH2]CCC)[CH2]CCC`, the Potency was 1.2 µM (active).
For `CC(=O)[O-].CC(=O)[O-].O.O.O.[Pb+2]`, the Potency was “inactive”.
With `COc1ccc2c(c1OC)C(=O)O[C@@H]2[C@H]1c2cc3c(cc2CCN1C)OCO3` the Potency was “inactive”.
With `CCOP(=S)(OCC)SC(CCl)N1C(=O)c2ccccc2C1=O` (stereo not given) the Potency was “inactive”.
With `COc1nc(C)nc(NC(=O)NS(=O)(=O)c2ccccc2Cl)n1` the Potency was “inactive”.
In the case of `Clc1ccc(C2(Cn3cncn3)OCCO2)c(Cl)c1`, the Potency was “inactive”.
In the case of `COC(=O)N(OC)c1ccccc1COc1ccn(-c2ccc(Cl)cc2)n1`, the Potency was “inactive”.
For `O=C(N[C@H]1N=C(c2ccccc2F)c2cccc3c2N(CC3)C1=O)c1cc2ccccc2[nH]1`, the Potency was “inactive”.
For `Cc1cnc2c(C(=O)O)c(Cl)ccc2c1`, the Potency was “inactive”.
For `COC(=O)c1cc(Oc2ccc(Cl)cc2Cl)ccc1[N+](=O)[O-]`, the Potency was “inactive”.
In the case of `Cc1ccc2cc3c(ccc4ccccc43)c3c2c1CC3`, the Potency was “inactive”.
In the case of `[Cl-].[Cl-].[Sn+2]`, the Potency was “inactive”.
For `CCCCCCCc1ccc(O)cc1`, the Potency was “inactive”.
With `BrCCCBr` the Potency was “inactive”.
For `CC(C)Br`, the Potency was “inactive”.
Potency is read from the fitted curve at half-maximal effect.
